Data: PubChem BioAssay (NCATS)
Records with an inconclusive call do not appear. Activity calls are given as the source filed them. Unless noted, calls follow the shape of the dose curve; as a rule, active = well fitted curve in the direction sought with a large enough effect; inconclusive = small, poorly fitted or top-dose-only effect, or another doubt; inactive = no such curve, though single readings can be large; an effect the other way counts as inactive or inconclusive.

Legend:
[1] = molecular target: Glucocorticoid receptor (Homo sapiens) (UniProt P04150); test: GR-GFP Redistribution (AID 450;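 active = compounds whose dose series gives a full or clear partial fitted curve of increased nuclear translocation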; also: potency is read from the fitted curve at half-maximal effect); settings: U2OS GR-GFP nuclear translocation, laser cytometry, 2 h
[2] = molecular target: Glucocorticoid receptor (Homo sapiens) (UniProt P04150); test: GR-EFC Redistribution (AID 451; calls by dose curve; also: potency is read from the fitted curve at half-maximal effect); settings: CHO-K1 GR-EFC translocation, beta-gal luminescence, 2 h
In short: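 CHO-K1 cells expressing nuclear EA and GR-ED fragments of b-gal; compounds titrated up to 46 uM final, 2 h at 37 C. GR nuclear translocation read as complemented b-gal luminescence after 1 h RT detection.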

[3] = molecular target: Mitogen-activated protein kinase 10 (Mus musculus) (UniProt Q61831); test: JNK3 AlphaScreen Assay (AID 530; active = well fitted curve in either direction with a large enough effect, not every such curve was filed as active;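 also: kinase came from lysate of stimulated human HepG2 cells; signal reports phosphorylation of biotinylated GST-cJun 1-79 at Ser73 with 10 µM ATP; % is scaled to controls: 0 for no effect and ±100 for the full control effect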)
In short: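 Pre-activated (IL-1β/TNFα) JNK3 in HepG2 lysates phosphorylates biotin-GST-cJun(1-79), 10 uM ATP; anti-phospho-cJun(Ser73) AlphaScreen read at room temperature, pH 7.6 Tris buffer. Compounds pre-incubated 15 min as titrations.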

[4] = molecular target: Cytochrome P450 3A4 (Homo sapiens) (UniProt P08684); test: qHTS Assay for Inhibitors and Substrates of Cytochrome P450 3A4 (AID 884); also: nearly all actives have a fitted effect of over 50% in size; also: potency is read from the fitted curve at half-maximal effect
In short: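 20 nM human CYP3A4 with 25 uM Luciferin-PPXE (at KM) in 200 mM KPO4, preincubated 10 min with compound; NADPH regeneration started a 60 min RT reaction. Luciferin detected by luminescence, normalized to 57 uM ketoconazole as full inhibition.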

[5] = molecular target: Cytochrome P450 3A4 (Homo sapiens) (UniProt P08684); test: qHTS Assay for Activators of Cytochrome P450 3A4 (AID 885); also: nearly all actives have a fitted effect of over 65% in size; also: potency is read from the fitted curve at half-maximal effect
In short: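 Quantitative HTS format: compounds preincubated with 20nM human CYP3A4 and Luciferin-PPXE substrate at KM, reaction started by NADPH regeneration, stopped after 60 min, luciferase luminescence read 20 min later.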

[6] = molecular target: Cytochrome P450 2D6 (Homo sapiens) (UniProt P10635); test: qHTS Assay for Inhibitors and Substrates of Cytochrome P450 2D6 (AID 891); also: nearly all actives have a fitted effect of over 60% in size; also: potency is read from the fitted curve at half-maximal effect
In short: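 Human CYP2D6 (5 nM) with 30 uM Luciferin-ME EGE (at Km) in 100 mM KPO4, compound preincubated 10 min, then NADPH regeneration system for 60 min at room temperature. Luciferin read by luminescence; normalized to 1.43 uM quinidine.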

[7] = molecular target: Ubiquitin carboxyl-terminal hydrolase 1 (Homo sapiens) (UniProt O94782); test: Inhibitors of USP1/UAF1: Pilot qHTS (AID 504865); also: nearly all actives have a fitted effect of over 35% in size; also: potency is read from the fitted curve at half-maximal effect
In short: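 Enzyme-free wells gave the negative control, while test wells held 1nM USP1/UAF1 preincubated with compound for 15 min at room temperature. Ub-Rho at 150nM final started the reaction, and fluorescence at 480/540 nm was recorded kinetically.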

[8] = molecular target: DNA dC->dU-editing enzyme APOBEC-3G (Homo sapiens) (UniProt Q9HC16); test: qHTS for inhibitors of Vif-A3G interactions: Validation (AID 588379); also: 0% is about no effect
In short: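 HeLa cells stably expressing Vif and A3G-eYFP, 700 cells/well, incubated overnight at 37 deg C, then exposed to compound overnight at 37 deg C. Inhibition of Vif-mediated degradation read as increased yellow fluorescence (Ex 488/Em 500-530) by laser-scanning cytometry.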

[9] = test system: Zika virus NS2B-NS3 protease; test: Primary screen GU AMC qHTS for Zika virus inhibitors (AID 1347154);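 also: 0% = no-inhibitor control and -100% = no-enzyme control; nearly all actives have a fitted effect of over 70% in size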
In short: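 Unlinked Zika NS2B hydrophilic domain–NS3 protease complex at 25 nM in 10 mM Tris-HCl pH 8.0, 0.01% Tween 20, with an AMC peptide substrate. Fluorescence change (340/450 nm) over 15 min at room temperature, normalized to controls, fitted to 4-parameter Hill.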

[10] = Confirmatory screen GU Rhodamine qHTS for Zika virus inhibitors qHTS (AID 1347157);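 also: plate controls were no-inhibitor wells for no effect and no-enzyme wells for full effect; nearly all actives have a fitted effect of over 70% in size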
In short: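 Compounds, tested up to 114 microM, were incubated for 15 minutes with 25 nM unlinked NS2B-NS3 protease at pH 8.0. Cleavage of 1.5 microM Rhodamine110 substrate was then followed by fluorescence for 15 minutes.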

[11] = molecular target: 3',5'-cyclic-AMP phosphodiesterase 4B (Homo sapiens) (UniProt Q07343); test: qHTS Assay for Inhibitors of PDE-IV (AID 607; active = well fitted activation curve with a large enough effect in the main read-out, with a control signal flat, not every such curve was filed as active; also: % of control where 0% means no effect)
In short: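 Live HEK293 cells with a modified cyclic nucleotide-gated (CNG) channel report intracellular cAMP via membrane-potential dye fluorescence (ex 535/em 590 nm). Endogenous PDE-IV was targeted. Compounds were tested at up to 22.9 uM final; RO 20-1724 100 uM served as control.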

[12] = molecular target: Cytochrome P450 1A2 (Homo sapiens) (UniProt P05177); test: p450-cyp1a2 (AID 410; calls by dose curve)
In short: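 20nM CYP1A2 with 100uM Luciferin-ME (at Km) in 100mM KPO4; compound preincubated 10 min, NADPH regeneration added, 60 min at room temperature. Luciferin quantified by luminescence after detection reagent; normalized to 57 uM furafylline.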

[13] = molecular target: Cytochrome P450 2C9 (Homo sapiens) (UniProt P11712); test: qHTS Assay for Inhibitors and Substrates of Cytochrome P450 2C9 (AID 883); also: nearly all actives have a fitted effect of over 60% in size
In short: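 10nM CYP2C9 + 100uM Luciferin-H (=KM), 25mM KPO4; cpd 10 min 37C; NADPH regen, 60 min 37C; stop/detect with P450 Glo-Buffer 20 min; luminescence. Norm. to 57uM sulphaphenazole as full inhibition.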

[14] = molecular target: Cytochrome P450 2C19 (Homo sapiens) (UniProt P33261); test: qHTS Assay for Inhibitors and Substrates of Cytochrome P450 2C19 (AID 899); also: nearly all actives have a fitted effect of over 60% in size
In short: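 Luminescent read-out of luciferin formed from Luciferin-H EGE (10uM, equal to KM). Enzyme 5nM in 50mM KPO4; compound added, 10 min at 37C, then NADPH regenerating system for 60 min at 37C. Full inhibition defined by 57uM ketoconazole.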

[15] = qHTS profiling for inhibitors of Plasmodium falciparum (3D7) proliferation (AID 743322);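 also: infected erythrocytes exposed to compound for 72 h before lysis; 100% = DMSO vehicle wells and 0% = 0.29 µM artemisinin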; settings: P. falciparum 3D7 proliferation; at 28.7 µM (top of the series)
In short: (§1)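 Erythrocytes infected with P. falciparum (0.3% parasitemia, 2.5% hematocrit) incubated with compounds 72 h at 37 C, 5% CO2. Lysis with saponin/Triton buffer containing SYBR Green I, overnight at room temperature in the dark; DNA fluorescence (485/535 nm) normalised to 0.29 uM artemisinin and DMSO.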

[16] = qHTS profiling for inhibitors of Plasmodium falciparum (DD2) proliferation (AID 743323; call rule not given here); settings: lower = more inhibition; at 28.7 µM (top of the series)
In short: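 Parasite proliferation measured via DNA-dye fluorescence, as uninfected erythrocytes lack DNA. Cultures at 0.3% parasitemia and 2.5% hematocrit incubated 72 h with compound; signal scaled between vehicle and 0.29 uM artemisinin wells.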

[17] = qHTS profiling for inhibitors of Plasmodium falciparum (HB3) proliferation (AID 743324); settings: Plasmodium falciparum HB3 blood-stage proliferation; at 28.7 µM (top of the series);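 also: 100% = DMSO vehicle wells and 0% = artemisinin-treated control wells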
In short: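 P. falciparum HB3 grown in erythrocytes (0.3% parasitemia, 2.5% hematocrit final) with compound for 72 h at 37 C, 5% CO2. Parasite DNA detected by SYBR Green after saponin/triton lysis overnight; normalized to 0.29 uM artemisinin and DMSO.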

[18] = qHTS profiling of the MIPE4 collection as inhibitors of Plasmodium falciparum (3D7) proliferation (AID 743344; call rule not given here;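 also: scaled between DMSO vehicle wells and 0.29 µM artemisinin as full inhibition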); settings: P. falciparum 3D7 in erythrocytes, SYBR Green DNA fluorescence, 72 h; at 28.5 µM (top of the series)
In short: as §1

[19] = qHTS profiling of the MIPE4 collection as inhibitors of Plasmodium falciparum (DD2) proliferation (AID 743345; call rule not given here); settings: P. falciparum Dd2 in erythrocytes, SYBR Green DNA, 72 h; at 28.5 µM (top of the series)
In short: as §1

[20] = qHTS profiling of the MIPE4 collection as inhibitors of Plasmodium falciparum (DD2) proliferation (Rep 2) (AID 743346; call rule not given here); settings: P. falciparum Dd2 in erythrocytes, SYBR Green DNA, 72 h; at 28.5 µM (top of the series)
In short: as §1

[21] = qHTS profiling of the MIPE4 collection as inhibitors of Plasmodium falciparum (HB3) proliferation (AID 743347; call rule not given here;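 also: plate controls were DMSO vehicle wells for no effect and artemisinin wells for full effect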); settings: P. falciparum HB3 in erythrocytes, SYBR Green DNA, 72 h; at 28.5 µM (top of the series)
In short: as §1

[22] = Stat Signaling Pathway (AID 446; active = well fitted curve in either direction with a large enough effect, not every such curve was filed as active;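 also: ME-180 cervical cancer cells given 40 pM IL-6 alongside compound; SIE-controlled beta-lactamase reporter measured as 460/530 nm FRET emission ratio; % is scaled to controls: 0 for no effect and ±100 for the full control effect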); settings: ME-180 (cervical carcinoma) SIE beta-lactamase reporter, IL-6 stimulated, 5 h
In short: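 IL-6/STAT signaling read in ME-180 cells via an SIE beta-lactamase reporter. Stimulus was 40 pM IL-6 (its AC50) for 5 hrs, so both activation and inhibition register.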

[23] = molecular target: Guanine nucleotide-binding protein G(i) subunit alpha-1 (Homo sapiens) (UniProt P63096); test: qHTS Assay for Inhibitors of RGS12 GoLoco Motif Activity (Green Fluorophore) (AID 879);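 also: 0% = labeled peptide with Gαi1 and full inhibition = labeled peptide alone without protein; negative values mean loss of peptide binding seen as reduced polarization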
In short: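 Fluorescence polarization assay: 50 nM Gαi1 with 10 nM FITC-labeled RGS12 GoLoco peptide in 10 mM Tris pH 7.5, 150 mM NaCl, 0.1 mM GDP, 0.05% NP40, 10 min at room temperature with compound.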

[24] = molecular target: Pyruvate kinase PKM (Homo sapiens) (UniProt P14618); test: qHTS Assay for Activators of Human Muscle Pyruvate Kinase (AID 954; active = well fitted curve in the direction sought with a large enough effect, not every such curve was filed as active;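 also: 0% = uninhibited enzyme and -100% = no enzyme or full thiadiazolimine inhibition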)
In short: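 Enzyme was run at intermediate activity so both inhibitors and activators could be detected. ATP formed from ADP and PEP by 0.1 nM human PKM2 during a 1 h room-temperature incubation was quantified by coupled luciferase luminescence.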

[25] = molecular target: Alpha-galactosidase A (Homo sapiens) (UniProt P06280); test: Counterscreen for Glucocerebrosidase Inhibitors: qHTS Assay for Human alpha-Galactosidase at pH 4.5 (AID 992); also: 0% is about no effect
In short: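 Read-out is 4-methylumbelliferone fluorescence (365 nm excitation, 440 nm emission) after a pH 10 NaOH/glycine stop. Reactions held 2 nM enzyme and 80 uM substrate at pH 4.5 for 20 min at room temperature.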

[26] = molecular target: alpha-glucosidase (Oryza sativa, rice) (UniProt Q653V4); test: Counterscreen for Glucocerebrosidase Inhibitors: qHTS Assay for Rice alpha-Glucosidase at pH 5.0 (AID 997);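 also: 0% = full activity with enzyme and -100% = basal without enzyme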
In short: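 Rice alpha-glucosidase (4 nM final) with 400 uM 4-methylumbelliferyl-alpha-D-glucopyranoside in citrate buffer pH 5.0, 20 min at room temperature, stopped at pH 10; fluorescence 365/440 nm, compounds 0.7 nM–77 uM, AC50 from Hill fits.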

DNA dC->dU-editing enzyme APOBEC-3G (Homo sapiens), sequence (Q9HC16 whole entry, looked up): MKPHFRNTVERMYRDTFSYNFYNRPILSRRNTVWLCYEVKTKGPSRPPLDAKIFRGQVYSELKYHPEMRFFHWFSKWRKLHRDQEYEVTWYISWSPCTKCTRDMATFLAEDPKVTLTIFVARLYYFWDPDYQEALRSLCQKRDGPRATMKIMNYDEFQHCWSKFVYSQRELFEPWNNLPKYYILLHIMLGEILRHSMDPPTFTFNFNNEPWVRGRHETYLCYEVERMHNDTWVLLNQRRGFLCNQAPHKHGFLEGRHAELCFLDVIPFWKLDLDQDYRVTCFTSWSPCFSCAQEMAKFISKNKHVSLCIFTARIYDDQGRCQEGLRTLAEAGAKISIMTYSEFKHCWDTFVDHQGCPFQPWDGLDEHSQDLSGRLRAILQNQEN
Cytochrome P450 2D6 (Homo sapiens), sequence (P10635 whole entry, looked up): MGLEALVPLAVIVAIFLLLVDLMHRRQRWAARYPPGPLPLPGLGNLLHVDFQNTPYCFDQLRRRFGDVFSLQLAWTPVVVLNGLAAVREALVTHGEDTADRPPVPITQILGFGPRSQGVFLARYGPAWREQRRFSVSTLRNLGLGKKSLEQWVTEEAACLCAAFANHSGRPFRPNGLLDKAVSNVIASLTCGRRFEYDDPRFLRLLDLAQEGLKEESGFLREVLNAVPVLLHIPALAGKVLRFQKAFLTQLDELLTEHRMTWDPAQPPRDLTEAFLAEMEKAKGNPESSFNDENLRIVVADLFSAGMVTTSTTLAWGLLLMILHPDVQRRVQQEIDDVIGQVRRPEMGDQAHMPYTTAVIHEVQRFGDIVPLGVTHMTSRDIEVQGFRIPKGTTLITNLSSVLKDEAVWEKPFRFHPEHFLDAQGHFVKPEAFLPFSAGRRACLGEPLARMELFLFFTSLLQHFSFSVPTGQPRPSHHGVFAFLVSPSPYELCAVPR
Cytochrome P450 3A4 (Homo sapiens), sequence (P08684 whole entry, looked up): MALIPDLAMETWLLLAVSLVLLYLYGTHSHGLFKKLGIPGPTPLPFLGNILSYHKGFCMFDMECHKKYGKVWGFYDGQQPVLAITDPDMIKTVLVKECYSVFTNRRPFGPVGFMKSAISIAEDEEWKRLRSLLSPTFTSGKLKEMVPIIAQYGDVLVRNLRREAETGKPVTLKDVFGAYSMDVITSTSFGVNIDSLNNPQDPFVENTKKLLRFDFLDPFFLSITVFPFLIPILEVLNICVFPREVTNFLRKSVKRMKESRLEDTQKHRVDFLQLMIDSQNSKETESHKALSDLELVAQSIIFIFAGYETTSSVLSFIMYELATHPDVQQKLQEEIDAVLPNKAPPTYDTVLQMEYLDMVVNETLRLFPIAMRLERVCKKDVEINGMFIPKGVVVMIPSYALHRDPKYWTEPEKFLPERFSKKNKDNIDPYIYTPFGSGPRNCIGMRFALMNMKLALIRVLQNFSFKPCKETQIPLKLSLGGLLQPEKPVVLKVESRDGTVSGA
3',5'-cyclic-AMP phosphodiesterase 4B (Homo sapiens), sequence (Q07343 whole entry, looked up): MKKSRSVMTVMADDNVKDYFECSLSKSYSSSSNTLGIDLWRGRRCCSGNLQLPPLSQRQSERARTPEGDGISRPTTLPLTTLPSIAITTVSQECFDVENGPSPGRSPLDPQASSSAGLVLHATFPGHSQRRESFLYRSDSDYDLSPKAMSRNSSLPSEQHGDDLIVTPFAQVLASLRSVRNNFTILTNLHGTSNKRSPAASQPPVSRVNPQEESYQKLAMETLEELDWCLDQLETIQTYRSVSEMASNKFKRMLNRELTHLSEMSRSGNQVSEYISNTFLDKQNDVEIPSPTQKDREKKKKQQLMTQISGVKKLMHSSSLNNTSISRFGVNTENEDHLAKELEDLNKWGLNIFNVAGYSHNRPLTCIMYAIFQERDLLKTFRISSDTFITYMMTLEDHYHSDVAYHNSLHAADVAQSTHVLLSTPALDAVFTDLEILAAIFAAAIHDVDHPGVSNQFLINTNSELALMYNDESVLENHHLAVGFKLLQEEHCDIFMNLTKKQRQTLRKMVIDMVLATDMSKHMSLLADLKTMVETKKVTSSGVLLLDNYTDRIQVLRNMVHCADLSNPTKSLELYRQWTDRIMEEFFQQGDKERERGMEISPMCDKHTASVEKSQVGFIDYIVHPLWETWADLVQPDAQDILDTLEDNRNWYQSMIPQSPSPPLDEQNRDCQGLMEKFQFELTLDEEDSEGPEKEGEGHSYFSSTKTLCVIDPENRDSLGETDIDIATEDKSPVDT
Glucocorticoid receptor (Homo sapiens), sequence (P04150 whole entry, looked up, the tested form may be a part): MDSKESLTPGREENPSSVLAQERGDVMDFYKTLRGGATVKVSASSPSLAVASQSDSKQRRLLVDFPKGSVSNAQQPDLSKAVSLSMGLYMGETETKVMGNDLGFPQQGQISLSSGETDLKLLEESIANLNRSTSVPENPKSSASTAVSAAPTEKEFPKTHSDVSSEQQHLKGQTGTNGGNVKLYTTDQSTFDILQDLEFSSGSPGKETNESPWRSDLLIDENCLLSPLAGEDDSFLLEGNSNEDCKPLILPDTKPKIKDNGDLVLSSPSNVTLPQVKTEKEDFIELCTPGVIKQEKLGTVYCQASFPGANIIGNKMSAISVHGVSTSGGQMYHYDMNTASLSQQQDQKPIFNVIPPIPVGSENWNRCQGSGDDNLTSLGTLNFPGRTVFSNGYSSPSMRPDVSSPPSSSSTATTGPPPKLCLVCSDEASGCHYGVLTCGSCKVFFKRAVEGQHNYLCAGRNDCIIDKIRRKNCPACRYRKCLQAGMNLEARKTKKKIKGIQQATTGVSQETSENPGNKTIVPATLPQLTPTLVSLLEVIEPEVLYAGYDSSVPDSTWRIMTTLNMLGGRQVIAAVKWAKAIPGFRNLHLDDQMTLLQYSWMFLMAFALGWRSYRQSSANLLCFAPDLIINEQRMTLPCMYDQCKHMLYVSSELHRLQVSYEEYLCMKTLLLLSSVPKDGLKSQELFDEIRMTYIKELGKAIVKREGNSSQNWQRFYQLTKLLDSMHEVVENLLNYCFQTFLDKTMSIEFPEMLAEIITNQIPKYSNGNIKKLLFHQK
Ubiquitin carboxyl-terminal hydrolase 1 (Homo sapiens), sequence (O94782 whole entry, looked up): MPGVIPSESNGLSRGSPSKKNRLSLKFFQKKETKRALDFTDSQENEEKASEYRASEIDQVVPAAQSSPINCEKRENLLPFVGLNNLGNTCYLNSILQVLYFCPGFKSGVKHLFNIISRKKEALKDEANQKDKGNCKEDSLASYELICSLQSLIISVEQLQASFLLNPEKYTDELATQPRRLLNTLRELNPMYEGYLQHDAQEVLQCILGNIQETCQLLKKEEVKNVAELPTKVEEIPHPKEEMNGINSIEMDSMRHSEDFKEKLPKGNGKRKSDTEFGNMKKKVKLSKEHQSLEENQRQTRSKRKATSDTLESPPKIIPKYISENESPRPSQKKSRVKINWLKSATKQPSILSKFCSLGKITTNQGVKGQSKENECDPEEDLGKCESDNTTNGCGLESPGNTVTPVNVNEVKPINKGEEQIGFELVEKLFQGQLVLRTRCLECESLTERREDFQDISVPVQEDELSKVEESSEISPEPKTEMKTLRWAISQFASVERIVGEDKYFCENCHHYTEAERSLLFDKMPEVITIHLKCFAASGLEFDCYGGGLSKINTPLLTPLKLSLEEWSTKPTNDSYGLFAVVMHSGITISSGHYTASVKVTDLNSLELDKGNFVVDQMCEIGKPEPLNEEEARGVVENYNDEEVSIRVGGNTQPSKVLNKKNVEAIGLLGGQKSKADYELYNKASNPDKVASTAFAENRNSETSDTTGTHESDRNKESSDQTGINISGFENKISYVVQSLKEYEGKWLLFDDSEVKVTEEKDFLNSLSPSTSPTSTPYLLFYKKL
Alpha-galactosidase A (Homo sapiens), sequence (P06280 whole entry, looked up): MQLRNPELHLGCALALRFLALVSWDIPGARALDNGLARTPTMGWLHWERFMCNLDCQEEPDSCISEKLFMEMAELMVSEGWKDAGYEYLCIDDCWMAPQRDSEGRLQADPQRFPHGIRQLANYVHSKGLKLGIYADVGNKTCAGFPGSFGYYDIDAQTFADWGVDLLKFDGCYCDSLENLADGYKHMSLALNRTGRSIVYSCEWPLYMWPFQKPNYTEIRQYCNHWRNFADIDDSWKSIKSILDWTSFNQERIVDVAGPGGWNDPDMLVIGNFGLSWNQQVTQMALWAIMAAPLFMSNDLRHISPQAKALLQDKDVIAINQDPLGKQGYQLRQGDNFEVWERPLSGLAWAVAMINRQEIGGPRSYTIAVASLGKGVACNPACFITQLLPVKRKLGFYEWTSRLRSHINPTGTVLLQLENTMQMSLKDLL
Cytochrome P450 1A2 (Homo sapiens), sequence (P05177 whole entry, looked up): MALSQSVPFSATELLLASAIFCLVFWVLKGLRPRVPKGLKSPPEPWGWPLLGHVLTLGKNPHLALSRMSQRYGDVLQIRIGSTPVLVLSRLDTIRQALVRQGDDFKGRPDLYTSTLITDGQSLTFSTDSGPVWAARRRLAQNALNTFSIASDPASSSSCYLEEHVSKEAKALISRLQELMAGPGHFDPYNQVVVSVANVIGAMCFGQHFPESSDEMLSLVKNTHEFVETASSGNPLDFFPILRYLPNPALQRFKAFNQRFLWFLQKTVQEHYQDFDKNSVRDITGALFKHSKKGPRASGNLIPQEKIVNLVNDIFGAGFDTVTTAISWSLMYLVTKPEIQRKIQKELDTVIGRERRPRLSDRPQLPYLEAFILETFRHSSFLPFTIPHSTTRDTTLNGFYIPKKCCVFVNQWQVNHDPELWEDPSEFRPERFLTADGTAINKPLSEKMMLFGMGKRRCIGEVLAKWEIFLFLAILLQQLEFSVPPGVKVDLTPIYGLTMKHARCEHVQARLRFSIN
Guanine nucleotide-binding protein G(i) subunit alpha-1 (Homo sapiens), sequence (P63096 whole entry, looked up): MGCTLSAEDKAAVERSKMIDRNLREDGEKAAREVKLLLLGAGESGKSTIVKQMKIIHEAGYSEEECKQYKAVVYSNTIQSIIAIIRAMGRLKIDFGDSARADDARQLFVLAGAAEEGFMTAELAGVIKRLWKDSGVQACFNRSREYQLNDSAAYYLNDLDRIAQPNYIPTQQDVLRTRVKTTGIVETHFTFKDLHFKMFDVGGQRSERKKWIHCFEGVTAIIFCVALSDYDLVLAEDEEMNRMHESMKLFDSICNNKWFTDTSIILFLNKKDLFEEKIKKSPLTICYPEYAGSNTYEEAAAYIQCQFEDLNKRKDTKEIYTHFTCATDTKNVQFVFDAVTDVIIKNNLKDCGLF

O=C1CC2(CCCC2)CC(=O)N1CCCCNC[C@H]1COc2ccccc2O1
inactive: Potency [1] > 46 µM | Potency [2] > 46 µM | Potency [3] | Potency [5] | Potency [7] | Potency [8] | Potency [9]
active: Potency [4] 0.631 µM | Potency [6] 5.01 µM

c1ccc(CN2CCC3(CCc4ccccc43)CC2)cc1
inactive: Potency [1] > 46 µM | Potency [2] > 46 µM | Potency [8] | Potency [9]

c1cc2c3c(c1)c1c(n3CCNC2)CCCC1
inactive: Potency [1] > 46 µM | Potency [2] > 46 µM | Potency [7] | Potency [8] | Potency [9]

Cc1ccc(NC(=O)CSc2ncccc2C(=O)Oc2ccccc2Cl)cc1Cl
inactive: Potency [10]

CC1(C)C(=O)NC2=C1C(=O)C(=O)c1ccccc12
active: Potency [6] 2.51 µM | Potency [7] 0.891 µM
inactive: Potency [1] > 46 µM | Potency [2] > 46 µM | Potency [11] | Potency [5] | Potency [8] | Potency [9]

O=S(c1ccccc1)c1ccc2nnnn2n1 (stereo unspecified)
inactive: Potency [3] | outcome [13] | outcome [4] | outcome [5] | outcome [6] | outcome [14] | Potency [8] | Potency [9]
active: outcome [12]

COc1ccc([N+](=O)[O-])c2c1CCN2C(=O)CC[C@H](N)C(=O)O
active: Potency [1] 4.81 µM
inactive: Potency [2] > 46 µM | Potency [3] | Potency [11] | Potency [7] | Potency [8] | Potency [9]

Cc1c(C(=O)NN2CCCCC2)nn(-c2ccc(Cl)cc2Cl)c1-c1ccc(I)cc1
inactive: Potency [7] | Potency [8] | Potency [9]

CC(C)N=C(N)N=C(N)Nc1ccc(Cl)cc1
3.71%: growth, % of control [21]
5.61%: parasite growth, % of DMSO control [18]
0.187%: remaining proliferation (% of control), lower = more inhibition [17]
inactive: Potency [9]
0.237%: activity, percent of control [16]
7.67%: parasite growth remaining, % of DMSO control (lower = more inhibition) [19]
12.7%: parasite growth, % of control (lower = inhibition) [20]
-0.519%: remaining parasite growth % (stronger effect = lower value) [15]

Cc1ccc(/C(=C/CN2CCCC2)c2ccccn2)cc1
inactive: activity, negative = inhibition ([22]; at 17.2 µM (top of the series)) 6.54% | activity, negative = inhibition ([22]; at 38 µM (top of the series)) -0.742% | Potency [3] | Potency [11] | outcome [23] | outcome [24] | outcome [25] | outcome [26] | Potency [7] | Potency [8] | Potency [9]

Cc1c(C2CCN(CCc3ccccc3)CC2)noc1-c1ccc(Cl)cc1
active: Potency [5] 15.8 µM
inactive: Potency [1] > 46 µM | Potency [2] > 46 µM | Potency [3] | Potency [4] | Potency [7] | Potency [8] | Potency [9]

O=C(c1ccc(F)cc1)C1CCN(CCCCc2ccccc2)CC1
inactive: Potency [2] > 46 µM | Potency [3] | Potency [4] | Potency [7] | Potency [8] | Potency [9]

N[C@H](C(=O)O)[C@@H]1[C@@H](C(=O)O)C1(F)F
inactive: Potency [3] | Potency [7] | Potency [8] | Potency [9]

O=C1c2ccccc2C(Cc2ccncc2)(Cc2ccncc2)c2ccccc21
inactive: Potency [1] > 46 µM | Potency [2] > 46 µM | Potency [3] | Potency [5] | Potency [7] | Potency [8] | Potency [9]
active: Potency [4] 0.501 µM
